The results in this text go back to PubChem BioAssay (NCI).

Test systems include SR leukemia; RPMI-8226 leukemia; OVCAR-8 ovarian; OVCAR-5 ovarian; SK-OV-3 ovarian; IGROV1 ovarian; OVCAR-3 ovarian; NCI/ADR-RES ovarian; T-47D breast; BT-549 breast; MDA-MB-435 melanoma; MCF7 breast; HCT-116 colon; KM12 colon; HCC-2998 colon; SW-620 colon; HS 578T breast; OVCAR-4 ovarian.
Assay in all cases: NCI-60 one-dose screen, 48 h (100 = growth as untreated, 0 = no growth, -100 = all killed)
Conditions in all cases: 10 µM unless noted

About 83,000 compounds went through this panel and 20% of them were active in at least one assay; those are over-represented in the sample as a whole.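 Values shown are percent growth following 48 h exposure of cells in 96-well plates to a single concentration of compound; below 10 was considered active.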 A number with no mark means an inactive call. Active and inactive are the calls of the source.

Consider `N#CCCCCCCCCCCC#N`, for which the growth in the experiment with SR leukemia was 118%; in the experiment with RPMI-8226 leukemia it was 94.9%; with OVCAR-8 ovarian it was 100%; in the experiment on OVCAR-5 ovarian, 99.6%; in the experiment on SK-OV-3 ovarian, 109%; with IGROV1 ovarian it was 124%. Further, the growth was 125% in the experiment with OVCAR-3 ovarian; 98.3% with NCI/ADR-RES ovarian; 96.2% in the experiment with T-47D breast; 102% with BT-549 breast; 91.9% in the experiment with MDA-MB-435 melanoma; 104% with MCF7 breast. Moreover, the growth in the experiment on HCT-116 colon was 105%; in the experiment on KM12 colon, 111%.
`N#Cc1ccc(NC2c3ccccc3CC2O)cc1` (stereo not drawn): the growth in the experiment on SR leukemia is 99.3%; in the experiment with RPMI-8226 leukemia, 96.3%; in the experiment on OVCAR-8 ovarian it was 122%; in the experiment with OVCAR-5 ovarian it was 113%; with SK-OV-3 ovarian, 106%; in the experiment with IGROV1 ovarian it was 116%. The growth was 129% in the experiment on OVCAR-3 ovarian; 115% in the experiment on NCI/ADR-RES ovarian; 103% in the experiment on T-47D breast; 99.2% with BT-549 breast; 117% in the experiment with MDA-MB-435 melanoma; 95.8% in the experiment on MCF7 breast. The growth in the experiment with HCT-116 colon was 101%; with HCC-2998 colon it was 105%; in the experiment on KM12 colon, 112%.
In the case of `O=C1/C(=C/c2ccc(Cl)cc2)CCC/C1=C\c1ccc(Cl)cc1`, the growth in the experiment with SR leukemia is 48.7%; in the experiment with RPMI-8226 leukemia, -0.252% (active); in the experiment on OVCAR-8 ovarian, 68.9%; with OVCAR-5 ovarian, 96.7%; in the experiment on SK-OV-3 ovarian, 88%; in the experiment on IGROV1 ovarian, 62.6%. For the same molecule, the growth was 55.8% in the experiment on OVCAR-3 ovarian; 87.2% in the experiment on NCI/ADR-RES ovarian; 79.6% with T-47D breast; 97% in the experiment on BT-549 breast; 15.9% in the experiment on MDA-MB-435 melanoma; 30.6% in the experiment on SW-620 colon. The growth is 17.3% with MCF7 breast, -42.6% (active) with HCT-116 colon, 28.6% with HCC-2998 colon and 18.7% in the experiment on KM12 colon.
As to `Cc1ccc([C@@H]2C[C@H](O)Cc3ccccc3N2)s1`, the growth in the experiment with SR leukemia is 96.4%; in the experiment on RPMI-8226 leukemia it was 102%; in the experiment with OVCAR-8 ovarian it was 99.1%; in the experiment with OVCAR-5 ovarian, 97.7%; in the experiment with SK-OV-3 ovarian, 98.6%; in the experiment with IGROV1 ovarian, 100%. For the same molecule, the growth in the experiment on OVCAR-3 ovarian is 111%; in the experiment with NCI/ADR-RES ovarian, 104%; with T-47D breast it was 99.1%; in the experiment on BT-549 breast it was 110%; in the experiment on MDA-MB-435 melanoma, 103%; in the experiment on SW-620 colon, 101%. Further, the growth is 107% in the experiment with MCF7 breast, 116% in the experiment on HCT-116 colon, 101% in the experiment with HCC-2998 colon and 109% with KM12 colon.
As for `CCCCCCN(CCCCCC)CCC(=O)Nc1ccc(S(=O)(=O)c2ccc(NC(=O)CCN(CCCCCC)CCCCCC)cc2)cc1`, the growth in the experiment with SR leukemia is 7.85% (active); with RPMI-8226 leukemia, 60.7%; in the experiment on OVCAR-8 ovarian it was 90.8%; with OVCAR-5 ovarian it was 82.9%; in the experiment on SK-OV-3 ovarian, 84.2%; in the experiment on IGROV1 ovarian, 84.3%. In addition, the growth was 80.7% with OVCAR-3 ovarian; 83.8% in the experiment on NCI/ADR-RES ovarian; 60% in the experiment on T-47D breast; 87.5% in the experiment on BT-549 breast; 90.5% in the experiment on MDA-MB-435 melanoma; 68.7% in the experiment on MCF7 breast. For the same molecule, the growth was 61.2% with HCT-116 colon, 32.5% in the experiment with HCC-2998 colon and 89.5% with KM12 colon.
On to `COc1cc(-c2nn(-c3ccc(NC(=O)Nc4cc(C(F)(F)F)cc(C(F)(F)F)c4)cc3)cc2-c2ccncc2)ccc1Cl`, for which the growth in the experiment on SR leukemia was -0.776% (active); in the experiment on RPMI-8226 leukemia, -2.24% (active); with OVCAR-8 ovarian, 9.59% (active); in the experiment on OVCAR-5 ovarian, 18.8%; with SK-OV-3 ovarian, -3.31% (active); in the experiment on OVCAR-3 ovarian it was -20.9% (active). The growth was -34% (active) in the experiment with HS 578T breast; 3.86% (active) in the experiment on NCI/ADR-RES ovarian; 8.74% (active) in the experiment on T-47D breast; 0.886% (active) in the experiment on MDA-MB-435 melanoma; 13.9% in the experiment with SW-620 colon; -11% (active) in the experiment with HCT-116 colon. The growth is -7.63% (active) in the experiment with HCC-2998 colon and 0.412% (active) in the experiment with KM12 colon.
Regarding `CCOC(=O)NC1=NCC(C)(C)S1`, the growth in the experiment on SR leukemia was 104%; with RPMI-8226 leukemia, 108%; in the experiment with OVCAR-8 ovarian it was 104%; in the experiment with OVCAR-4 ovarian, 102%; in the experiment with SK-OV-3 ovarian, 95.2%; in the experiment with IGROV1 ovarian, 111%. For the same molecule, the growth in the experiment with OVCAR-3 ovarian was 97.4%; with HS 578T breast, 98.7%; in the experiment on NCI/ADR-RES ovarian it was 103%; in the experiment on T-47D breast, 93.8%; in the experiment with BT-549 breast, 106%; in the experiment on MDA-MB-435 melanoma it was 100%. Also, the growth in the experiment with SW-620 colon is 103%; in the experiment with MCF7 breast it was 100%; with HCT-116 colon, 105%; in the experiment on HCC-2998 colon, 98.3%; in the experiment with KM12 colon, 101%.
For `O=C(N/N=C\c1ccc(Cl)cc1)C(=O)N/N=C\c1ccc(Cl)cc1`, the growth is 90.7% with SR leukemia; 95.7% with RPMI-8226 leukemia; 102% in the experiment on OVCAR-8 ovarian; 105% with OVCAR-5 ovarian; 92.4% in the experiment on SK-OV-3 ovarian; 88.7% in the experiment with IGROV1 ovarian. The growth with OVCAR-3 ovarian was 123%; with NCI/ADR-RES ovarian, 104%; in the experiment on T-47D breast it was 99.2%; in the experiment with BT-549 breast, 95.4%; in the experiment on MDA-MB-435 melanoma, 108%; in the experiment on SW-620 colon, 113%. The growth was 96.5% in the experiment with MCF7 breast, 106% in the experiment with HCT-116 colon, 110% in the experiment on HCC-2998 colon and 106% in the experiment on KM12 colon.
`C=C[C@]1(C)C=C2C(=O)[C@@]3(O)OC[C@@]4(CCCC(C)(C)C43O)C2(O)C(O)C1` (stereo partly drawn): the growth is -14.4% (active) in the experiment on SR leukemia; 15.2% in the experiment on RPMI-8226 leukemia; 58.3% in the experiment on OVCAR-8 ovarian; 24.4% in the experiment on OVCAR-4 ovarian; 104% with SK-OV-3 ovarian; 107% in the experiment with IGROV1 ovarian. Further, the growth was 16.3% with OVCAR-3 ovarian; 60.9% in the experiment with NCI/ADR-RES ovarian; 20.9% in the experiment on T-47D breast; 60.2% with MDA-MB-435 melanoma; -57.7% (active) in the experiment on SW-620 colon; 21% in the experiment with MCF7 breast. Further, the growth was -79.6% (active) with HCT-116 colon and 89.4% in the experiment on KM12 colon.
As for `Cc1ccc(C(=O)NN)cc1`, the growth in the experiment with SR leukemia is 80.3%; with OVCAR-5 ovarian, 116%; in the experiment on OVCAR-4 ovarian, 98.2%; in the experiment with SK-OV-3 ovarian it was 110%; in the experiment on IGROV1 ovarian it was 124%; in the experiment on NCI/ADR-RES ovarian it was 103%. The growth in the experiment with T-47D breast is 109%; in the experiment on MDA-MB-435 melanoma, 109%; with MCF7 breast, 99.7%; in the experiment on HCT-116 colon it was 100%; with HCC-2998 colon, 99.5%.
